# Screening data as filed in PubChem.
# Only some compounds are listed: those with a hit (about 3.2% of all), similar ones and a draw of the others.
# TMEM16A act: mouse TMEM16A channel activation, primary screen | B-score at 10 µM | 0.3% of 340,000 active | HEK293 TMEM16A/YFP-H148Q/I152L, iodide quench fluorescence; active compounds read low;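 active means fluorescence-ratio B-score plate-corrected deviation score at least 3 library SD below zero, with starting fluorescence score within 5 deviations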;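 further: channel opened by trigger with iodide after compound preincubation; score built on the fluorescence ratio of max minus min over baseline; more negative score means more quench and so TMEM16A activation or potentiation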
# Rce1 inh: blocks yeast Ras-converting enzyme; Q03530; yeast membranes, quenched prenylated peptide cleavage fluorescence; calls only; 0.27% of 290,000 active;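 active means fall in fluorescence gain of 50% or more versus controls, with final raw signal at or below 3038400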;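 further: plate controls were neutral control wells for no effect and wells lacking membranes for full effect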
# Kir21 inh: inhibitors of mouse Kir2.1 inward-rectifier potassium channel. P35561. HEK293-Kir2.1, FluxOR thallium flux fluorescence; active compounds read low. AID 1672. 0.85% of 310,000 active. B-score at 10 µM;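 active means fluorescence ratio B-score at or below minus 3 SD of library scores, with starting-brightness B-score within 2 SD, cut at about -4.2 in these data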;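 further: channel flux triggered by added potassium and thallium sulfate stimulus; B-score of peak minus minimum fluorescence over baseline after thallium stimulus; more negative B-score means stronger Kir2.1 block with less thallium influx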
# ANO1 block: inhibitors of mouse TMEM16A calcium-activated chloride channel; Q8BHY3; HEK293 TMEM16A/YFP iodide influx fluorescence, ionomycin; normalized B-score (activity score, 25-100; higher = stronger inhibition) at 10 µM; 1.2% of 310,000 active;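 active means ratio plate-corrected score three or more library SD toward inhibition, starting fluorescence score within five deviations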;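 further: score derived from kinetic fluorescence span divided by baseline fluorescence per well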
# CHT block: inhibitors of human choline transporter CHT | Q9GZV3 | 0.86% of 310,000 active | AID 488975 | CHT-expressing cells, membrane potential dye, choline response; active compounds read low | B-score at 10 µM;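 active means B-score over 3 SD under the library average, and starting fluorescence ratio not unusually high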;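 further: choline stimulus applied at its EC90 after an EC20 pre-addition; B-score computed on integrated fluorescence ratio after choline addition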
# Target sequence (Q9GZV3 whole entry, looked up): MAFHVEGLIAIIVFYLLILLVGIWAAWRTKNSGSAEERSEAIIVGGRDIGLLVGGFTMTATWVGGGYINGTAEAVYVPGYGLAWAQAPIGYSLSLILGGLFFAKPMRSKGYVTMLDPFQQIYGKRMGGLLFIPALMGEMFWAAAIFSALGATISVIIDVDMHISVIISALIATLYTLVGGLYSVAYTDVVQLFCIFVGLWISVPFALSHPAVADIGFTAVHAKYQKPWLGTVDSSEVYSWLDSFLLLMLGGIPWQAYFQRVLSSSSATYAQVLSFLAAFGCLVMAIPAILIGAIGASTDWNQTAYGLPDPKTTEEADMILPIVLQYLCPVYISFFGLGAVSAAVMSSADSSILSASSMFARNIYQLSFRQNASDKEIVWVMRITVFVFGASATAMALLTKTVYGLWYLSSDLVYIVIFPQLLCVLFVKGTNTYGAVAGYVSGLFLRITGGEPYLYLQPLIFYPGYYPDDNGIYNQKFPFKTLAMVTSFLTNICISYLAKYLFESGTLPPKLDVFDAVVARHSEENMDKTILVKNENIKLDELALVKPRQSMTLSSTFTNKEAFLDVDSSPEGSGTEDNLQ
# CHT allo act: allosteric activators of human choline transporter CHT | Q9GZV3 | CHT-expressing cells, membrane potential dye, choline EC20; active compounds read high; LV-AA mutant CHT in HEK293 cells | B-score at 10 µM | 0.49% of 310,000 active | AID 488977;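 active means initial fluorescence not abnormally high and integrated response B-score, plate-corrected, over 3 SD above library mean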
# CHT block conf: confirmation of human choline transporter CHT inhibitors. shares compounds with CHT block. CHT-expressing cells, choline membrane potential dye; LV-to-AA substituted CHT, HEK293 cells. CHT activity remaining % of control (active compounds read low), % at 10 µM. 70% of 2,400 active;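 active means choline transporter activity left, mean of duplicates at 10 µM, below buffer-only control mean minus 3 SD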;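 further: depolarization triggered by choline at its EC90 following an EC20 pre-addition; 0% = hemicholinium-3 full block and 100% = buffer-only control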
# HEK293 CHT ctr: counter-screen for CHT inhibitors: effect in parental HEK293 cells; 4% of 2,400 active; shares compounds with CHT block; membrane potential ratio readout (active if shifted either direction beyond buffer ±3SD; no single direction) at 10 µM; membrane potential dye, choline response; active = decrease or increase beyond buffer ±3SD;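 further: parental cells lack the transporter so any hit is non-specific; ratio is peak minus trough fluorescence over baseline after EC90 choline challenge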
# An asterisk follows results filed as active; i = inactive; x = no result given.
SMILES,TMEM16A act,Rce1 inh,Kir21 inh,ANO1 block,CHT block,CHT allo act,CHT block conf,HEK293 CHT ctr
CC(C)n1c(O)c(N=NC(=O)Cc2csc(N3CCOCC3)n2)c2ccccc21,i,x,-0.07,i,-9.38*,i,24.3%*,i
COc1cc2c(-c3ccc4cc[nH]c4c3)c(-c3ccc(C#N)cc3)oc(=O)c2cc1OC,i,x,x,x,x,x,x,x
COCCCNC(=O)Cn1ncc2ccsc2c1=O,i,i,0.31,i,i,i,x,x
Cc1cccc(NC(=O)C2CCN(S(C)(=O)=O)CC2)c1C,i,x,-1.22,i,-5.28*,i,i,i
O=C1ON=C(c2ccccc2[N+](=O)[O-])/C1=C/c1cccc([N+](=O)[O-])c1O,i,x,x,x,x,x,x,x
O=C(N/C(=C\c1ccc(Br)cc1)C(=O)N1CCOCC1)c1ccccc1Cl,i,i,-1.07,i,-5.62*,i,i,i
CC(NC(=O)c1cccc(S(=O)(=O)N2CCN(C)CC2)c1)C1CC2CCC1C2 (configuration not stated),i,i,0,i,-5.37*,i,23.1%*,i
O=C(CCNC(=O)c1ccccc1Cl)NCC(c1ccco1)N1CCCC1 (configuration not stated),i,i,0.46,i,i,i,x,x
CC(=O)N(C)c1ccc(NC(=O)C(Sc2ccccc2)c2ccccc2)cc1 (configuration not stated),i,i,-1.21,i,-5.53*,i,65.2%*,i
O=C1c2ccccc2C(=O)N1CCC#Cc1ccc2cc(CCCO)oc(=O)c2c1,i,x,x,x,x,x,x,x
CCC1CCCCN1CCCNC(=O)c1ccc(N2CCOCC2)c(NS(=O)(=O)c2ccc(OC)cc2)c1 (configuration not stated),i,i,-0.38,i,-6.79*,i,42.3%*,i
Cc1nc(CC(C)C)cc(C(=O)N2CCCC(CNS(=O)(=O)c3cccs3)C2)n1 (configuration not stated),i,i,1.87,i,i,i,x,x
O=C(O)c1ccc(-c2nc(-c3ccccc3Cl)cs2)cc1,i,i,0.77,i,-5.43*,i,39.5%*,i
O=C(NCCn1cccn1)c1ccc(OC2CCN(C(=O)C3CC3)CC2)cc1,i,x,-0.81,i,-10.5*,i,i,i
O=C(CCCc1nc2ccccc2s1)Nc1ccc(N2CCOCC2)cc1,i,i,-0.38,i,-6.73*,i,i,i
C#CC[N+]1(CC#Cc2ccc(C)cc2)CCCCC1,i,i,0.26,i,-7.03*,i,42.6%*,i
COc1ccccc1OCc1ccc(C(=O)N2N=C(C(F)F)CC2(O)C(F)F)o1 (configuration not stated),i,i,-1.83,i,-5.17*,i,i,i
Cc1ccc(OCC(O)CN2CCN(Cc3ccc4c(c3)OCO4)CC2)cc1C (configuration not stated),i,i,-0.09,i,i,i,x,x
O=C(Cn1ncc2c3ccccc3n(Cc3ccccc3F)c2c1=O)NCCN1CCOCC1,i,i,-1.56,i,-9.94*,i,28.4%*,i
O=C(Nc1ccc(Br)cc1Cl)Nn1cnnc1,i,i,-1.34,i,-5*,i,65.2%*,i
Cc1cc(=O)n2c3ccccc3n(C)c2n1,i,i,2.62,i,i,i,x,x
CC1CCC(NC(=O)c2cccc(S(=O)(=O)NCc3ccccc3)c2)CC1 (configuration not stated),i,i,1.79,i,-14.8*,i,35.8%*,i
O=C(O)CNS(=O)(=O)c1ccc2c(c1)C(=O)c1cc(S(=O)(=O)NCC(=O)O)ccc1-2,i,i,-0.04,i,i,i,x,x
Cc1ccc(C)c(OCc2cc(C(=O)NC3CCN(Cc4ccccc4)CC3)no2)c1,i,i,-3.17,i,i,i,x,x
COc1ccc(Cc2nnc(SC(C)C(=O)Nc3ccc(C(N)=O)cc3)o2)cc1 (configuration not stated),i,i,-1.81,i,i,i,x,x
Cc1ccc(C(=O)NNC(=O)CSc2n[nH]c(-c3cccnc3)n2)cc1,i,i,-0.03,i,i,i,x,x
